Outcome and AC50 data for 13 molecules are collected here from PubChem BioAssay (EPA / NIEHS).

A short description of experiment [1]: BSK_CASM3C_SRB: Viability Assessment in the BioMAP Diversity Plus: CASM3C Assay (AID 2283050).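 Further: total protein by SRB staining as cytotoxicity measure in parallel cultures; cells exposed to compound for 24 h.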 The settings on record: primary human coronary artery smooth muscle cells.
Read-out in experiment [2]: Thrombomodulin, THBD (gene 7056)
The experiment can be described thus: BSK_CASM3C_Thrombomodulin: BioMAP Diversity Plus: CASM3C Assay for Thrombomodulin Biomarker Activity (AID 2283051).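 Further: thrombomodulin protein level measured by ELISA 24 h after dosing.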 The settings on record: primary human coronary artery smooth muscle cells; actives raise or lower the signal.

Read-out in experiment [3]: Tissue Factor, F3 (gene 2152)
The experiment can be described thus: BSK_CASM3C_TissueFactor: BioMAP Diversity Plus: CASM3C Assay for Tissue Factor Biomarker Activity (AID 2283052).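 Further: cell surface tissue factor protein level read by ELISA.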 The note with it: primary human coronary artery smooth muscle cells; actives raise or lower the signal.

Read-out in experiment [4]: Interferon-gamma inducible Protein 10 (IP10), CXCL10 (gene 3627)
As to the kind of experiment: BSK_hDFCGF_IP10: BioMAP Diversity Plus: hDFCGF Assay for Interferon-gamma inducible Protein 10 (IP10) Biomarker Activity (AID 2283053). The note with it: primary human foreskin fibroblasts; actives raise or lower the signal. The procedure, abridged: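 Chemical-treated human skin fibroblasts (primary) were sampled at 24 h for IP-10 by ELISA. Both increases and decreases relative to DMSO were scored.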

Read-out in experiment [5]: Urokinase-type plasminogen activator receptor (uPAR), PLAUR (gene 5329)
The experiment can be described thus: BSK_CASM3C_uPAR: BioMAP Diversity Plus: CASM3C Assay for Urokinase-type plasminogen activator receptor (uPAR) Biomarker Activity (AID 2283054).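 Further: cell-surface uPAR protein level quantified by ELISA.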 The note with it: primary human coronary artery smooth muscle cells; actives raise or lower the signal.

Read-out in experiment [6]: Vascular cell adhesion molecule 1 (VCAM1), VCAM1 (gene 7412)
As to the kind of experiment: BSK_CASM3C_VCAM1: BioMAP Diversity Plus: CASM3C Assay for Vascular cell adhesion molecule 1 (VCAM1) Biomarker Activity (AID 2283055).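 Further: VCAM-1 protein level quantified by ELISA on the cells.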 The note with it: primary human coronary artery smooth muscle cells; actives raise or lower the signal.

Read-out in experiment [7]: Collagen III, COL3A1 (gene 1281)
As to the kind of experiment: BSK_hDFCGF_CollagenIII: BioMAP Diversity Plus: hDFCGF Assay for Collagen III Biomarker Activity (AID 2283056). The note with it: primary human foreskin fibroblasts; actives raise or lower the signal. A digest of the protocol: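 Human foreskin fibroblast primary cultures sampled 24 h after dosing; Collagen III quantified by ELISA. Signal fitted bidirectionally against DMSO baseline.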

Read-out in experiment [8]: Epidermal growth factor receptor (EGFR), EGFR (gene 1956)
As to the kind of experiment: BSK_hDFCGF_EGFR: BioMAP Diversity Plus: hDFCGF Assay for Epidermal growth factor receptor (EGFR) Biomarker Activity (AID 2283057). The settings on record: primary human foreskin fibroblasts; actives raise or lower the signal. The procedure, abridged:
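Cell-based multiplexed assay in primary human foreskin fibroblasts. EGFR is read by ELISA 24 h after treatment and compared with DMSO controls.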

Experiment [9] can be described thus: BSK_hDFCGF_Proliferation: Cell Proliferation Assessment in the BioMAP Diversity Plus: hDFCGF Assay (AID 2283059).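 Further: curves fitted for both rise and fall of signal versus DMSO baseline.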 The settings on record: primary human foreskin fibroblasts. The procedure, abridged: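 Primary human foreskin fibroblasts, sub-confluent; […]; 10% TCA fix, 0.1% SRB stain, A560 total protein. Gain/loss fitted bidirectionally vs DMSO control.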

Each structure is given as a SMILES string. “And” between values parts separate entries of the source, which are not always exact repeats. Equal values may be shown once. More than one record can exist for a structure, and the calls need not agree. The source made the active and inactive calls. How the source made its calls: active means hit-call score of the fitted dose curve at least 0.9, where 1 is the maximum; inactive means score below 0.9.

One may read the AC50 as the midpoint of the concentration-response curve, whichever way the signal moves. For the molecule `COC(=O)N(OC)c1ccccc1COc1ccn(-c2ccc(Cl)cc2)n1`, the outcome in experiment [1], in experiment [3], in experiment [4], in [5] and in experiment [8] was inactive. The values for the concentration at half-maximal activity (AC50) in experiment [2], in experiment [6] and in [7] were 31.2 µM (active), 11.7 µM (active) and 0.8 µM (active), respectively.
Regarding `Cc1ccc(-c2c(Cl)nc(C#N)n2S(=O)(=O)N(C)C)cc1`, the outcome in experiment [1], in [2], in [3], in [5], in experiment [6] and in experiment [8] was inactive. The AC50 in experiment [4] was 6.3 µM (active); in experiment [7], 13.9 µM (active).
With `CCCN(CCC)c1c([N+](=O)[O-])cc(S(N)(=O)=O)cc1[N+](=O)[O-]`, the AC50 in experiment [1] was 35.6 µM (active) [middle of 4 runs]; in experiment [2], 37.6 µM (active) and 34.1 µM (active); in [3], 21.1 µM (active) and 34.7 µM (active) and 30.7 µM (active); in experiment [4], 32.5 µM (active) and 31.4 µM (active); in experiment [5], 34.5 µM (active) [middle of 4 runs]; in experiment [6], 36.4 µM (active) [middle of 4 runs]. In addition, the AC50 is 30.9 µM (active) and 16.5 µM (active) in [7]; 24.3 µM (active) [middle of 4 runs] in experiment [9]. Also, the outcome in experiment [2], in [3], in [4], in experiment [7] and in [8] was inactive.
For `COc1ccc(C(c2ccc(OC)cc2)C(Cl)(Cl)Cl)cc1`, the values for the AC50 in experiment [1], in experiment [2] and in experiment [4] were 18.4 µM (active), 13.1 µM (active) and 20 µM (active), respectively. For the same molecule, the result in [3], in experiment [5], in [6], in experiment [7] and in [8] was inactive.
With `N#CC(CCc1ccc(Cl)cc1)(Cn1cncn1)c1ccccc1` (stereo not given), the result in [1], in experiment [2], in [3], in [4], in experiment [5] and in experiment [6] was inactive. The outcome in experiment [7] and in experiment [8] was inactive.
With `CCCCOC(=O)c1ccccc1C(=O)OCCCC`, the result in experiment [1], in experiment [2], in experiment [3], in experiment [5], in [6] and in [7] was inactive. The outcome in [8] was inactive. Also, the half-maximal activity concentration (AC50) in [2] was 11 µM (active); in experiment [4], 13.9 µM (active) and 11.8 µM (active); in [7], 10.9 µM (active).
On to `CC(Oc1ccc(Cl)cc1Cl)C(=O)O` (stereo not given), for which the outcome in experiment [1], in [2], in experiment [3], in experiment [4], in [5] and in experiment [6] was inactive. Further, the result in experiment [7] and in experiment [8] was inactive.
Consider `CCNc1nc(Cl)nc(NCC)n1`, for which the result in experiment [1], in experiment [2], in experiment [3], in experiment [4], in experiment [5] and in experiment [6] was inactive. For the same molecule, the outcome in experiment [7] and in experiment [8] was inactive.
With `Fc1ccc(Oc2ccnc3cc(Cl)cc(Cl)c23)cc1`, the AC50 in experiment [1] was 23.7 µM (active); in experiment [2], 18.6 µM (active); in experiment [4] it was 24.3 µM (active); in experiment [7] it was 12.1 µM (active). The result in experiment [3], in [5], in experiment [6] and in experiment [8] was inactive.
Consider `Cc1c(F)c(F)c(COC(=O)C2C(/C=C(\Cl)C(F)(F)F)C2(C)C)c(F)c1F` (stereo not given), for which the result in [1], in [3], in [4], in experiment [5], in [6] and in experiment [7] was inactive. In addition, the outcome in experiment [8] was inactive. Also, the AC50 in experiment [2] was 14 µM (active).
Turning to `CCCCC(CC)COC(=O)c1ccccc1C(=O)OCC(CC)CCCC` (stereo not given), the result in experiment [1], in experiment [2], in experiment [3], in experiment [5], in [6] and in [7] was inactive. The result in experiment [8] was inactive. Also, the AC50 in experiment [4] is 16.6 µM (active).
Regarding `C=CCC1=C(C)C(OC(=O)C2C(C=C(C)C)C2(C)C)CC1=O` (stereo not given), the result in [1], in [2], in experiment [3], in [5], in [6] and in experiment [8] was inactive. Moreover, the AC50 in [2] is 16.6 µM (active) and 26.3 µM (active) and 21 µM (active); in [4] it was 31.7 µM (active) [middle of 4 runs]; in experiment [6], 32.5 µM (active); in [7], 21 µM (active) [middle of 4 runs]; in experiment [9], 16.5 µM (active) [middle of 4 runs].
In the case of `COc1nc(C)nc(NC(=O)NS(=O)(=O)c2ccccc2CCC(F)(F)F)n1`, the result in [1], in [2], in experiment [3], in experiment [5], in experiment [6] and in [7] was inactive. In addition, the outcome in experiment [8] was inactive. In addition, the AC50 is 148 nM (active) and 33.8 µM (active) and 3.97 µM (active) in experiment [4]; 0.213 µM (active) in [7].
